Experiment [1] concerns the target Cytochrome P450 1A2 (Homo sapiens) (UniProt P05177). The experiment is described as follows: p450-cyp1a2 (AID 410; calls by dose curve; note: potency is the fitted concentration of half-maximal effect). In short, it runs like this: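 Read-out is luminescence from luciferin produced by CYP1A2 demethylation of Luciferin-ME (100uM, at Km). Detection reagent stopped the 60 min NADPH-dependent reaction; signals were normalized to 57 uM furafylline.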
Experiment [2] has as its target Glucocorticoid receptor (Homo sapiens) (UniProt P04150). As to the kind of experiment: GR-GFP Redistribution (AID 450;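 active = compounds whose dose series gives a full or clear partial fitted curve of increased nuclear translocation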; note: potency is the fitted concentration of half-maximal effect).
Experiment [3] shares this target. The experiment is described as follows: GR-EFC Redistribution (AID 451; calls by dose curve; note: potency is the fitted concentration of half-maximal effect). The note with it: CHO-K1 GR-EFC translocation, beta-gal luminescence, 2 h. The method in brief:
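CHO-K1 cells stably expressing nuclear-localized β-gal enzyme acceptor and GR fused C-terminally to the enzyme donor fragment; ligand-driven nuclear translocation restores β-gal by complementation. Compounds titrated up to 46 uM final, 2 h at 37 °C; luminescence read.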

Experiment [4] has as its target Mitogen-activated protein kinase 10 (Mus musculus) (UniProt Q61831). The experiment is described as follows: JNK3 AlphaScreen Assay (AID 530; active = well fitted curve in either direction with a large enough effect, not every such curve was filed as active;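 note: kinase came from lysate of stimulated human HepG2 cells; signal reports phosphorylation of biotinylated GST-cJun 1-79 at Ser73 with 10 µM ATP; series mostly up to about 57 µM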). The method in brief:
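Biotinylated GST-cJun(1-79) served as substrate for JNK3 in HepG2 lysates stimulated with IL-1beta and TNF-alpha. ATP was 10 uM final, pH 7.6. Ser73 phosphorylation was quantified by AlphaScreen (680 nm excitation).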
In general terms: Bead proximity is the source of the signal in Alpha formats.

Experiment [5] addresses Cytochrome P450 2D6 (Homo sapiens) (UniProt P10635). As to the kind of experiment: qHTS Assay for Inhibitors and Substrates of Cytochrome P450 2D6 (AID 891). Note: nearly all actives have a fitted effect of over 60% in size. Note: potency is the fitted concentration of half-maximal effect. The method in brief: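 Luminescent read-out of luciferin formed by 5 nM human CYP2D6 demethylating 30 uM Luciferin-ME EGE (Km level) over 60 min at room temperature after NADPH regeneration addition. Data normalized to full inhibition by 1.43 uM quinidine.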
(In general: Quantitative high-throughput screening tests each substance at several concentrations.)

For experiment [6], the target named is Cytochrome P450 2C19 (Homo sapiens) (UniProt P33261). As to the kind of experiment: qHTS Assay for Inhibitors and Substrates of Cytochrome P450 2C19 (AID 899). Note: nearly all actives have a fitted effect of over 60% in size. Note: potency is the fitted concentration of half-maximal effect. In short, it runs like this: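 NADPH-dependent conversion of Luciferin-H EGE (10uM, at KM) by 5nM enzyme in 50mM KPO4, 60 min at 37C following 10 min compound preincubation. Stopped with luciferin detection buffer; luminescence read after 20 min.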
Chain of Cytochrome P450 2C19 (Homo sapiens) (P33261 whole entry, looked up): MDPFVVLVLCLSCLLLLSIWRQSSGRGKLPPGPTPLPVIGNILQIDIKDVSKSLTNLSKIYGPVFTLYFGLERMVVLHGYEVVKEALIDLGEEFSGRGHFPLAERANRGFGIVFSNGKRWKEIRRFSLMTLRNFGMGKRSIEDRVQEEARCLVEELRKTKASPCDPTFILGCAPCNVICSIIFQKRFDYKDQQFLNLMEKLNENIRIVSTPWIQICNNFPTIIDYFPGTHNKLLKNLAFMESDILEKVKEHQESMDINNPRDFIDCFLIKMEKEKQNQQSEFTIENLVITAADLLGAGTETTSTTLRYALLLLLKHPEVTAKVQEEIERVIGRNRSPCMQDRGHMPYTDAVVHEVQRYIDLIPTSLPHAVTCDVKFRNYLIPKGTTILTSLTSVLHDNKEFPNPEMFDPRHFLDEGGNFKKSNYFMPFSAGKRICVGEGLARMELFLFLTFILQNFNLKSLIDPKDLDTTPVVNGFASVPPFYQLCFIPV

In experiment [7] the target is Cytochrome P450 3A4 (Homo sapiens) (UniProt P08684). As to the kind of experiment: qHTS Assay for Inhibitors and Substrates of Cytochrome P450 3A4 (AID 884). Note: potency is the fitted concentration of half-maximal effect; nearly all actives have a fitted effect of over 50% in size. In short, it runs like this: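 Luminescent readout of luciferin produced by CYP3A4 (20 nM) dealkylation of Luciferin-PPXE, 25 uM (its KM). NADPH-driven reaction ran 60 min at RT after 10 min compound preincubation; data scaled to 57 uM ketoconazole as 100% inhibition.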
Chain of Cytochrome P450 3A4 (Homo sapiens) (P08684 whole entry, looked up): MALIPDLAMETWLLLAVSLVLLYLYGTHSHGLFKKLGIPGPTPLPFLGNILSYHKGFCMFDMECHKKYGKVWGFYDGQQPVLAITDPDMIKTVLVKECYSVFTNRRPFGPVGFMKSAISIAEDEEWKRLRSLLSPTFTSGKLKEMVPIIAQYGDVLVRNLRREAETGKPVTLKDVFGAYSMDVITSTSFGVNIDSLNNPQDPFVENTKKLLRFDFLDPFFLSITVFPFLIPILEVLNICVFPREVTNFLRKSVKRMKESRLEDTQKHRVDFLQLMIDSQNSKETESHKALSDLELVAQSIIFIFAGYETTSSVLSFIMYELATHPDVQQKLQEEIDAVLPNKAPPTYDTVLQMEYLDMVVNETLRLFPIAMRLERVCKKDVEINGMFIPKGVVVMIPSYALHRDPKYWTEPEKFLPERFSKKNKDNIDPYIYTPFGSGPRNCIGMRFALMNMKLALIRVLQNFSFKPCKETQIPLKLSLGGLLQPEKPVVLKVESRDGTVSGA

The target is the same in experiment [8]. The experiment is described as follows: qHTS Assay for Activators of Cytochrome P450 3A4 (AID 885). Note: nearly all actives have a fitted effect of over 65% in size. The method in brief: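 Luminescent readout of luciferin formed from 25 uM Luciferin-PPXE (KM level) by 20 nM CYP3A4 in 200 mM KPO4, with 60 min NADPH-driven reaction at room temperature after 10 min compound exposure. Ketoconazole (57 uM) defined 100% inhibition.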

The target of experiment [9] is DNA dC->dU-editing enzyme APOBEC-3G (Homo sapiens) (UniProt Q9HC16). The experiment is described as follows: qHTS for inhibitors of Vif-A3G interactions: Validation (AID 588379). The method in brief:
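Yellow fluorescence (Ex 488, Em 500-530) of Vif-coexpressing HeLa A3G-eYFP cells, scanned by Acumen cytometer, reports blocked A3G degradation. Cells plated at 700/well overnight at 37 deg C before compound addition, then a further overnight compound incubation at 37 deg C.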

For experiment [10], the target named is Cytochrome P450 2C9 (Homo sapiens) (UniProt P11712). As to the kind of experiment: qHTS Assay for Inhibitors and Substrates of Cytochrome P450 2C9 (AID 883). Note: nearly all actives have a fitted effect of over 60% in size. Note: potency is the fitted concentration of half-maximal effect. In short, it runs like this: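 A luminogenic readout tracked human CYP2C9 (10nM) converting deoxyluciferin (100uM, at KM) in 25mM KPO4 during 60 min at 37C with regenerated NADPH. Values normalized to 57uM sulphaphenazole as complete inhibition.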
Chain of Cytochrome P450 2C9 (Homo sapiens) (P11712 whole entry, looked up): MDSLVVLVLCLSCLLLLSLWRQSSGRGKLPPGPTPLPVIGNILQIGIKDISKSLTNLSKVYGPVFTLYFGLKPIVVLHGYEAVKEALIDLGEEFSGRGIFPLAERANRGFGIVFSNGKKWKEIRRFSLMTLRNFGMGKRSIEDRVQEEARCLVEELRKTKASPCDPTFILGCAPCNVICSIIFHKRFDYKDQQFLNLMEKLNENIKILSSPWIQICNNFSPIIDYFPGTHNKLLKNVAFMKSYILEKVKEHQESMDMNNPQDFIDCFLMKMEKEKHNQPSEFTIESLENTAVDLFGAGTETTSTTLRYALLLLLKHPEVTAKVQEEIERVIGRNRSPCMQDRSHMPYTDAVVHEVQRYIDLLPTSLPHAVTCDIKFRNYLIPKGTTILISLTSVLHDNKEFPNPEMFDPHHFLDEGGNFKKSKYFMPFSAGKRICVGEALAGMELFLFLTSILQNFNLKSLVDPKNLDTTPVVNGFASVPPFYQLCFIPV

The target in experiment [11] is 3',5'-cyclic-AMP phosphodiesterase 4B (Homo sapiens) (UniProt Q07343). The experiment is described as follows: qHTS Assay for Inhibitors of PDE-IV (AID 607; active = well fitted activation curve with a large enough effect in the main read-out, with a control signal flat, not every such curve was filed as active). The method in brief: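 Cell-based read-out of cAMP via a modified cyclic nucleotide-gated channel and membrane potential dye (535/590 nm) in HEK293 cells expressing PDE4 endogenously. Compounds tested up to 22.9 uM final; 100 uM RO 20-1724 reference.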
Chain of 3',5'-cyclic-AMP phosphodiesterase 4B (Homo sapiens) (Q07343 whole entry, looked up): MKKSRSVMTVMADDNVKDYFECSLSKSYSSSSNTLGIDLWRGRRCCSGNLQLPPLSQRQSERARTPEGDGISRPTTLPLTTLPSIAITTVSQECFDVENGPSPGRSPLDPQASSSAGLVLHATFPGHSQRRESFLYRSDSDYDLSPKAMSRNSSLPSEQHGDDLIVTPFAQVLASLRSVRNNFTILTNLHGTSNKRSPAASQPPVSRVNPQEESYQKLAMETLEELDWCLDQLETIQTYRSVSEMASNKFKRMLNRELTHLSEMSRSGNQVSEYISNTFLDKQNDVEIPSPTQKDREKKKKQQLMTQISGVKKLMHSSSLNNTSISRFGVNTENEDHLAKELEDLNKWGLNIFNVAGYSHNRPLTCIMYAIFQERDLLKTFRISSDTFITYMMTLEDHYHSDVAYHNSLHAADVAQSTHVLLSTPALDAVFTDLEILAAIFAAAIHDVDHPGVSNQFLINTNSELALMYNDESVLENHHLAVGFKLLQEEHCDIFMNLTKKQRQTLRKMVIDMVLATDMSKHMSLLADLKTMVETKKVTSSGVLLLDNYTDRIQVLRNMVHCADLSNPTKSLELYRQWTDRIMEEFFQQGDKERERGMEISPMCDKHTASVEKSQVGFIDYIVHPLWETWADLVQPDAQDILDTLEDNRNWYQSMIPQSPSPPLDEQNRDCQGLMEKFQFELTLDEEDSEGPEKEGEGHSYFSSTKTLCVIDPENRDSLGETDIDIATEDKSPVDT

SMILES strings stand for the structures. Values without a mark were called inactive. Inconclusive results are not listed. Calls of active or inactive are those of the source. Unless noted, calls come from the whole dose curve; as a rule, active = well fitted curve in the direction sought with a large enough effect; inconclusive = small, poorly fitted or top-dose-only effect, or another doubt; inactive = no such curve, though single readings can be large; an effect the other way counts as inactive or inconclusive.

Chain of Cytochrome P450 2D6 (Homo sapiens) (P10635 whole entry, looked up): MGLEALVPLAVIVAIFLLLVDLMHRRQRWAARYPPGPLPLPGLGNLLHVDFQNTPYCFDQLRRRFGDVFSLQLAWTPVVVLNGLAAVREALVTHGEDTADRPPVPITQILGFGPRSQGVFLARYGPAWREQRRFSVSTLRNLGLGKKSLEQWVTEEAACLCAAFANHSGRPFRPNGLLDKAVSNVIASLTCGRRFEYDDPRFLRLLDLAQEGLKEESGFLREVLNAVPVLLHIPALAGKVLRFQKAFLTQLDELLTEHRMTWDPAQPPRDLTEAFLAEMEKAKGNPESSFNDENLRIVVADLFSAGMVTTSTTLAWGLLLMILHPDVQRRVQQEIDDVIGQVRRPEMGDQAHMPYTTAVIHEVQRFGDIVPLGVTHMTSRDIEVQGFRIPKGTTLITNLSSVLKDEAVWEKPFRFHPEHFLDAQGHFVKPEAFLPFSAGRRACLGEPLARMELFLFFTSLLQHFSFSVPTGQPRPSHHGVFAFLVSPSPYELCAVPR
Chain of Glucocorticoid receptor (Homo sapiens) (P04150 whole entry, looked up): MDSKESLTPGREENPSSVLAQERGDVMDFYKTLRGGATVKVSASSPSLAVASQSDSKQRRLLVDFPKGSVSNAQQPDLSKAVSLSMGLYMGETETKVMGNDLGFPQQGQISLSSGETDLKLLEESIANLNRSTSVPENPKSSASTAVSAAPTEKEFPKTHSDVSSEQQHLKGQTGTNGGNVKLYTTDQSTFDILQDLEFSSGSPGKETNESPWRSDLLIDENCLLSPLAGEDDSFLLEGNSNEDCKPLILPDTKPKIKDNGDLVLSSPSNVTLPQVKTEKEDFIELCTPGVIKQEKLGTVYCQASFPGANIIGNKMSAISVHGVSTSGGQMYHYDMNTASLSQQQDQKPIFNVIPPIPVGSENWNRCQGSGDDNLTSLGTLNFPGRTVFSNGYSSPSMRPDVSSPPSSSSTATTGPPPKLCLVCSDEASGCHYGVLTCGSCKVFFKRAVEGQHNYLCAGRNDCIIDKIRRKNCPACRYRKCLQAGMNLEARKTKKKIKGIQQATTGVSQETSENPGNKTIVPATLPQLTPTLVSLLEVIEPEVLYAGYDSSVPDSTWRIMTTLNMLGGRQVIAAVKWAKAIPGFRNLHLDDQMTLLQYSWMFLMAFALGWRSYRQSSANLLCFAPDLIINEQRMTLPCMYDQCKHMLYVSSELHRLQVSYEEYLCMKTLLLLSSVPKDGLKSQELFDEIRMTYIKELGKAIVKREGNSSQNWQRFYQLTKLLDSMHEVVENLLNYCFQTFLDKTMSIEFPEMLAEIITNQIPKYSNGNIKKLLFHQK
Chain of Cytochrome P450 1A2 (Homo sapiens) (P05177 whole entry, looked up): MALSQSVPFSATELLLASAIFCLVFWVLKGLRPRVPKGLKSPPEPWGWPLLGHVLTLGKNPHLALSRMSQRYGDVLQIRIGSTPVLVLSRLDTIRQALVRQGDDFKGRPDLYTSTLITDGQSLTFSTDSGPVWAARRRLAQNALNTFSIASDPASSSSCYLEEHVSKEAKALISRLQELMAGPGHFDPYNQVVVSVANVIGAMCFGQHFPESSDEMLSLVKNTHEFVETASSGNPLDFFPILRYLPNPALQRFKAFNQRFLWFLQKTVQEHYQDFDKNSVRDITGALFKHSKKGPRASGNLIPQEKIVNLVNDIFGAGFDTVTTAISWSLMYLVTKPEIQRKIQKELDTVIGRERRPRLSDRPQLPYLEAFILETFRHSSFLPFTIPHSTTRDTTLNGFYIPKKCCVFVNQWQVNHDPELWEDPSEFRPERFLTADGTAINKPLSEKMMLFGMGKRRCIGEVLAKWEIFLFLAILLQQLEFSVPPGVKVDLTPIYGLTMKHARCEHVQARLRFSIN
Chain of DNA dC->dU-editing enzyme APOBEC-3G (Homo sapiens) (Q9HC16 whole entry, looked up): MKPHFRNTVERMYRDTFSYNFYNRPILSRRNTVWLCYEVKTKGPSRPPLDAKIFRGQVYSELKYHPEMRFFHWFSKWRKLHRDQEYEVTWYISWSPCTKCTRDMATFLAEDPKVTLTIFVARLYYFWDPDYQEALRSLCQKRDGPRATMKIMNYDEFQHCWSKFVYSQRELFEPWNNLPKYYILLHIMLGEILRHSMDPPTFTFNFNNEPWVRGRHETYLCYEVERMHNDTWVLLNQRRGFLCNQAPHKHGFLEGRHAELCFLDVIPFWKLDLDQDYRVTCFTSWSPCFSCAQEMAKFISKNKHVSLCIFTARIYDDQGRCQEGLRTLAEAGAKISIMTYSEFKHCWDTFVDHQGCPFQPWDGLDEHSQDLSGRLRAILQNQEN

For the molecule `CC1(C)CCC[C@@]2(C)[C@@H]1CC[C@]1(C)OC(=O)C[C@@H]21`, the Potency result in experiment [1], in [4] and in [5] was “inactive” each time. Moreover, the Potency in [2] is > 46 µM; in experiment [3] it was > 46 µM; in experiment [6], 15.8 µM (active).
As for `COc1ccc(-c2cc(=O)c3ccc(O)cc3o2)cc1`, the Potency in experiment [1] was 0.158 µM (active); in experiment [2], > 46 µM; in experiment [3], > 46 µM; in [7], 7.94 µM (active); in experiment [6] it was 3.16 µM (active). The Potency entry in experiment [8] and in experiment [5] was “inactive” each time. The outcome in experiment [9] was inactive.
As to `COc1ccccc1-c1cc(=O)c2cc(O)ccc2o1`, the Potency in experiment [1] was 0.2 µM (active); in [2], > 46 µM; in [7], 12.6 µM (active); in experiment [6], 0.398 µM (active). Further, the Potency result in experiment [4], in [10], in experiment [8] and in experiment [5] was “inactive” each time. In addition, in experiment [9], the result was inactive.
Regarding `C=C1CC[C@@H](O)C/C1=C/C=C1\CCC[C@]2(C)[C@@H]1CC[C@H]2[C@@H](C)/C=C\[C@@H](C)C(C)C`, the Potency entry in experiment [1], in [4] and in experiment [5] was “inactive” each time. The Potency was > 46 µM in experiment [2], > 46 µM in experiment [3] and 20 µM (active) in experiment [6].
Consider `COc1ccc(-c2oc3cc(OC)c(OC(C)=O)c(OC)c3c(=O)c2OC)cc1OC(C)=O`, for which the Potency in experiment [1] is 12.6 µM (active); in experiment [2], > 46 µM; in experiment [3], > 46 µM; in experiment [7], 5.01 µM (active). The Potency entry in [8], in experiment [5] and in experiment [6] was “inactive” throughout. The molecule was classed as inactive in experiment [9].
For the molecule `O=c1cc(-c2ccccc2O)oc2c(O)c(O)ccc12`, the Potency was 2.51 µM (active) in experiment [1]; > 46 µM in [2]; > 46 µM in experiment [3]; 1.26 µM (active) in [10]; 15.8 µM (active) in experiment [5]. Besides, the Potency entry in experiment [11] and in experiment [8] was “inactive” each time. Besides, the call in [9] was inactive.
As to `C[C@@H]1C(=O)O[C@@H]2C[C@@]34[C@H]5C[C@@H](C(C)(C)C)[C@@]36[C@@H](OC(=O)[C@@H]6O)O[C@]4(C(=O)O5)[C@@]12O`, the Potency entry in [1] and in [4] was “inactive” throughout. Besides, the Potency in [2] was > 46 µM.
In the case of `COc1ccc(-c2coc3cc(O[C@@H]4O[C@@H](CO)[C@@H](O)[C@@H](O)[C@H]4O)cc(O)c3c2=O)cc1`, the Potency entry in experiment [1], in experiment [4], in experiment [10], in experiment [5] and in experiment [6] was “inactive” throughout. Besides, the Potency in experiment [2] and in experiment [3] was > 46 µM each time.
Regarding `Cc1ccc(C(=O)[C@@H]2[C@@H]3[C@@H](C(=O)[C@@H]4OC[C@H]3O4)[C@@H]3C=Cc4ccccc4N23)cc1`, the Potency was 15.8 µM (active) in experiment [1]; > 46 µM in experiment [2]; > 46 µM in experiment [3]; 10 µM (active) in [10]; 15.8 µM (active) in experiment [6].
On to `COc1cccc(-c2cc(=O)c3cc(O)ccc3o2)c1`, for which the Potency was 1.58 µM (active) in experiment [1], > 46 µM in [2], 15.8 µM (active) in [7] and 25.1 µM (active) in [6]. The Potency entry in [4], in experiment [11], in experiment [8] and in [5] was “inactive” in each case. Also, the call in experiment [9] was inactive.
With `O=c1cc(-c2ccc(O)c(O)c2)oc2cccc(O)c12`, the Potency in experiment [1] was 0.158 µM (active); in experiment [2], > 46 µM; in experiment [3], > 46 µM; in experiment [10] it was 7.94 µM (active); in experiment [7], 15.8 µM (active). Further, the Potency entry in [11], in experiment [8] and in experiment [5] was “inactive” in each case. The result in experiment [9] was inactive.
In the case of `CC1=CC(=O)CC(C)(C)[C@@]1(O)/C=C\C(C)=C\C(=O)O`, the Potency result in [1], in experiment [4], in [11], in experiment [10], in experiment [5] and in experiment [6] was “inactive” in each case. Besides, the Potency in experiment [2] was > 46 µM.
Take `CC(=O)O[C@H]1CC[C@@]2(C)[C@@H](CC[C@@]3(C)[C@H]2C(=O)C=C2[C@H]4C[C@](C)(C(=O)OCCN5CCCCC5)CC[C@]4(C)CC[C@@]23C)C1(C)C`: the Potency result in experiment [1], in experiment [4], in experiment [10], in experiment [5] and in experiment [6] was “inactive” in each case. Besides, the Potency in experiment [2] and in experiment [3] was > 46 µM each time.
Take `COc1ccccc1-c1oc2ccccc2c(=O)c1OC`: the Potency in experiment [1] is 0.2 µM (active); in experiment [2] it was > 46 µM; in experiment [6], 7.94 µM (active). Moreover, the Potency result in experiment [4], in experiment [8] and in [5] was “inactive” each time. Also, in experiment [9], the molecule was classed as inactive.

Source of the values: PubChem BioAssay (NCATS).
